Experimental data as given in PubChem BioAssay (NCI).
Compounds without any hit were thinned out: in the full panel of roughly 83,000, 20% have a hit.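 Values shown are percent growth following 48 h exposure of cells in 96-well plates to a single concentration of compound; below 10 was considered active.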 Active and inactive are the calls of the source.

Tests used:
Assay in all cases: NCI-60 one-dose screen, 48 h (100 = growth as untreated, 0 = no growth, -100 = all killed)
Conditions in all cases: 10 µM unless noted
NCI-H23 lung = system: NCI-H23 lung
NCI-H226 lung = system: NCI-H226 lung
NCI-H322M lung = system: NCI-H322M lung
HOP-62 NSCLC = system: HOP-62 NSCLC
NCI-H460 lung = system: NCI-H460 lung
NCI-H522 lung = system: NCI-H522 lung
A549/ATCC NSCLC = system: A549/ATCC NSCLC
786-0 renal = system: 786-0 renal
COLO 205 colon = system: COLO 205 colon
DU-145 prostate = system: DU-145 prostate
K-562 leukemia = system: K-562 leukemia
MALME-3M melanoma = system: MALME-3M melanoma
MDA-MB-231 breast = system: MDA-MB-231 breast
RXF 393 renal = system: RXF 393 renal
SF-268 CNS = system: SF-268 CNS
SF-295 CNS = system: SF-295 CNS
SF-539 CNS = system: SF-539 CNS
UACC-257 melanoma = system: UACC-257 melanoma
M14 melanoma = system: M14 melanoma
HOP-92 NSCLC = system: HOP-92 NSCLC

Measured: growth

COc1c(C(C)=O)c(OCCCCOc2c(C(C)=O)c(OC)c3ccoc3c2OC)c(OC)c2occc12
inactive: NCI-H23 lung 68.8% | NCI-H226 lung 65.4% | NCI-H322M lung 85.2% | HOP-62 NSCLC 117% | NCI-H460 lung 80.1% | A549/ATCC NSCLC 64.7% | 786-0 renal 89% | COLO 205 colon 77% | DU-145 prostate 116% | K-562 leukemia 54.3% | MALME-3M melanoma 48.8% | MDA-MB-231 breast 82.7% | RXF 393 renal 80.7% | SF-268 CNS 84.3% | SF-295 CNS 19.7% | SF-539 CNS 105% | UACC-257 melanoma 73.3% | M14 melanoma 99.3%
active: NCI-H522 lung -7.73%

O=C(Nc1ccc(Cl)c(C(F)(F)F)c1)Nc1ccc(-c2cccnc2)cc1N1CCC(CO)CC1
active: COLO 205 colon -26.6% | MDA-MB-231 breast -17.5%
inactive: NCI-H23 lung 38.4% | NCI-H226 lung 53.4% | NCI-H322M lung 54.8% | HOP-62 NSCLC 47.5% | NCI-H460 lung 18.5% | NCI-H522 lung 20.2% | A549/ATCC NSCLC 22.2% | 786-0 renal 15.6% | DU-145 prostate 53.2% | K-562 leukemia 15.1% | MALME-3M melanoma 43.1% | RXF 393 renal 26.2% | SF-268 CNS 47.6% | SF-295 CNS 17.8% | SF-539 CNS 18.9% | UACC-257 melanoma 40.2% | M14 melanoma 24.1%

CSc1cccc([N+](=O)[O-])c1
inactive: NCI-H23 lung 109% | NCI-H226 lung 104% | NCI-H322M lung 102% | HOP-62 NSCLC 105% | NCI-H460 lung 114% | NCI-H522 lung 84% | A549/ATCC NSCLC 101% | 786-0 renal 101% | COLO 205 colon 107% | DU-145 prostate 110% | K-562 leukemia 96.6% | MALME-3M melanoma 103% | MDA-MB-231 breast 101% | RXF 393 renal 99% | SF-268 CNS 110% | SF-295 CNS 106% | SF-539 CNS 96.2% | UACC-257 melanoma 103% | M14 melanoma 102%

CCOC(=O)c1nc2c3ccccc3ccn2c1C(=O)OC
inactive: NCI-H23 lung 97.2% | NCI-H226 lung 97.2% | NCI-H322M lung 95.6% | HOP-62 NSCLC 95.5% | NCI-H460 lung 103% | NCI-H522 lung 90.6% | A549/ATCC NSCLC 92.8% | 786-0 renal 93.8% | COLO 205 colon 104% | DU-145 prostate 104% | K-562 leukemia 113% | MALME-3M melanoma 100% | MDA-MB-231 breast 99.9% | RXF 393 renal 93.8% | SF-268 CNS 101% | SF-295 CNS 106% | SF-539 CNS 100% | UACC-257 melanoma 102% | M14 melanoma 107%

CC(C)C1=NOC(=O)C1=Cc1cn(-c2ccccc2)nc1-c1cccc([N+](=O)[O-])c1
inactive: NCI-H23 lung 91.9% | NCI-H226 lung 102% | NCI-H322M lung 98.1% | NCI-H460 lung 87.9% | HOP-92 NSCLC 88.8% | NCI-H522 lung 74.7% | A549/ATCC NSCLC 97% | 786-0 renal 76.7% | COLO 205 colon 109% | DU-145 prostate 84.9% | K-562 leukemia 33.4% | MALME-3M melanoma 109% | MDA-MB-231 breast 93.1% | RXF 393 renal 68.9% | SF-268 CNS 94.1% | SF-295 CNS 99.1% | SF-539 CNS 98.1% | UACC-257 melanoma 104% | M14 melanoma 78.3%

Cc1ccc(NCCN2CCCCC2)c2c(=O)c3ccccc3sc12
active: NCI-H460 lung 2.26% | NCI-H522 lung 2.96% | COLO 205 colon -41.8% | RXF 393 renal -29.5% | UACC-257 melanoma -43% | M14 melanoma -30%
inactive: NCI-H23 lung 43.1% | NCI-H226 lung 57.2% | NCI-H322M lung 45.7% | HOP-92 NSCLC 29.5% | A549/ATCC NSCLC 20.2% | 786-0 renal 30.7% | DU-145 prostate 36.7% | K-562 leukemia 16.2% | MALME-3M melanoma 22.1% | MDA-MB-231 breast 28.3% | SF-268 CNS 45.7% | SF-295 CNS 39% | SF-539 CNS 32.3%

O=C(NNc1ccc(-c2ccccc2)nn1)c1ccc(F)cc1
inactive: NCI-H23 lung 104% | NCI-H226 lung 98.7% | NCI-H322M lung 94.3% | NCI-H460 lung 99.1% | NCI-H522 lung 95.2% | A549/ATCC NSCLC 98.4% | 786-0 renal 78% | COLO 205 colon 112% | DU-145 prostate 88.9% | K-562 leukemia 98.5% | MALME-3M melanoma 109% | MDA-MB-231 breast 94.5% | RXF 393 renal 82.1% | SF-268 CNS 88.8% | SF-295 CNS 95.3% | SF-539 CNS 93.4% | UACC-257 melanoma 108% | M14 melanoma 99.9%

COc1ccc(NC(=S)NNc2ccc(-c3ccc(OC)c(OC)c3)nn2)cc1
inactive: NCI-H23 lung 106% | NCI-H226 lung 107% | NCI-H322M lung 96.7% | NCI-H460 lung 99.7% | HOP-92 NSCLC 106% | NCI-H522 lung 97.9% | A549/ATCC NSCLC 110% | 786-0 renal 101% | COLO 205 colon 112% | DU-145 prostate 107% | K-562 leukemia 104% | MALME-3M melanoma 112% | MDA-MB-231 breast 96.1% | RXF 393 renal 120% | SF-268 CNS 92.9% | SF-295 CNS 101% | SF-539 CNS 97.6% | UACC-257 melanoma 103% | M14 melanoma 99.2%

CC(C)[C@H]1CCC2=C3CC[C@]45OC(=O)[C@@]6(CCC(C)(C)C[C@H]64)CC[C@@]5(C)[C@]3(C)CC[C@@]21C
inactive: NCI-H23 lung 54.4% [100 µM] | NCI-H226 lung 68.4% [100 µM] | NCI-H322M lung 94.5% [100 µM] | NCI-H460 lung 71.8% [100 µM] | HOP-92 NSCLC 19.9% [100 µM] | NCI-H522 lung 55.7% [100 µM] | A549/ATCC NSCLC 67.1% [100 µM] | 786-0 renal 69.3% [100 µM] | COLO 205 colon 97% [100 µM] | DU-145 prostate 83.3% [100 µM] | K-562 leukemia 45.3% [100 µM] | MALME-3M melanoma 91.6% [100 µM] | MDA-MB-231 breast 61.2% [100 µM] | RXF 393 renal 78.6% [100 µM] | SF-268 CNS 75.6% [100 µM] | SF-295 CNS 88.7% [100 µM] | SF-539 CNS 71.6% [100 µM] | UACC-257 melanoma 77.1% [100 µM] | M14 melanoma 86.3% [100 µM]

C=CC1=C(C)C2=NC1=CC1=NC(=CC3=C(C)C4=C(O)C(C(=O)O)C(=C5NC(=C2)C(C)C5CCC(=O)O)C4=N3)C(CC)=C1C (centres undefined)
inactive: NCI-H23 lung 107% | NCI-H226 lung 97.5% | NCI-H322M lung 112% | NCI-H460 lung 107% | HOP-92 NSCLC 108% | NCI-H522 lung 116% | A549/ATCC NSCLC 94.6% | 786-0 renal 113% | COLO 205 colon 114% | DU-145 prostate 113% | K-562 leukemia 106% | MALME-3M melanoma 125% | MDA-MB-231 breast 121% | RXF 393 renal 125% | SF-268 CNS 107% | SF-295 CNS 116% | SF-539 CNS 106% | UACC-257 melanoma 115% | M14 melanoma 104%

CC1Cc2c(Cl)ncnc2N(C)c2ccccc21 (centres undefined)
inactive: NCI-H23 lung 18.6% | NCI-H322M lung 26.8% | NCI-H460 lung 21.2% | HOP-92 NSCLC 26% | NCI-H522 lung 57.7% | A549/ATCC NSCLC 16.6% | DU-145 prostate 65.6% | K-562 leukemia 37.6% | RXF 393 renal 13.6% | SF-268 CNS 24.4% | SF-295 CNS 19.9% | SF-539 CNS 33% | UACC-257 melanoma 11.5% | M14 melanoma 14.7%
active: NCI-H226 lung 1.16% | 786-0 renal 4.7% | COLO 205 colon -81.1% | MALME-3M melanoma 0.822% | MDA-MB-231 breast -33.8%

CCCSc1nc(N)nc2nc[nH]c12
inactive: NCI-H23 lung 97.5% | NCI-H226 lung 103% | NCI-H322M lung 161% | NCI-H460 lung 106% | HOP-92 NSCLC 91.9% | NCI-H522 lung 88.4% | A549/ATCC NSCLC 105% | 786-0 renal 97.5% | COLO 205 colon 113% | DU-145 prostate 119% | K-562 leukemia 90.5% | MALME-3M melanoma 249% | MDA-MB-231 breast 104% | RXF 393 renal 107% | SF-268 CNS 108% | SF-295 CNS 120% | SF-539 CNS 95.6% | UACC-257 melanoma 105% | M14 melanoma 96%

CCCCN(CCCC)CC(O)c1ccc(OCc2ccccc2)c2ccccc12 (centres undefined)
inactive: NCI-H23 lung 61.2% | NCI-H226 lung 104% | NCI-H322M lung 90% | NCI-H460 lung 83.1% | HOP-92 NSCLC 76.6% | NCI-H522 lung 23.7% | A549/ATCC NSCLC 86.1% | 786-0 renal 84.6% | COLO 205 colon 87.9% | DU-145 prostate 89.6% | MALME-3M melanoma 58.6% | MDA-MB-231 breast 74.9% | RXF 393 renal 106% | SF-268 CNS 74.5% | SF-295 CNS 48.6% | SF-539 CNS 101% | UACC-257 melanoma 90.2% | M14 melanoma 72.2%
active: K-562 leukemia -4.85%

Fc1cc2[nH]ncc2c2c3c(c(-c4cn[nH]c4C(F)(F)F)nc12)C1CCC3C1 (centres undefined)
active: NCI-H23 lung -4.72% | NCI-H226 lung 4.86% | NCI-H322M lung 0.591% | NCI-H460 lung 1.8% | NCI-H522 lung -2.89% | A549/ATCC NSCLC -6.2% | 786-0 renal 2.72% | COLO 205 colon -74.7% | DU-145 prostate 4.96% | MALME-3M melanoma 9.41% | MDA-MB-231 breast -5.18% | RXF 393 renal -89.8% | SF-268 CNS 3.13% | SF-295 CNS 8.79% | SF-539 CNS -32.4% | UACC-257 melanoma 0.635% | M14 melanoma -6.09%
inactive: HOP-92 NSCLC 17.1% | K-562 leukemia 19.4%

CC1(C)CC[C@]23CC[C@]4(C)[C@H](CC[C@@H]5[C@@]6(C)C/C(=C/c7ccncc7)C(=O)C(C)(C)[C@@H]6CC[C@]54C)[C@H]2[C@H]1OC3=O
active: SF-539 CNS 6.84% [100 µM]
inactive: NCI-H23 lung 61.4% [100 µM] | NCI-H226 lung 77.4% [100 µM] | NCI-H322M lung 96.5% [100 µM] | NCI-H460 lung 51% [100 µM] | HOP-92 NSCLC 16.8% [100 µM] | NCI-H522 lung 50.9% [100 µM] | A549/ATCC NSCLC 70.1% [100 µM] | 786-0 renal 31% [100 µM] | COLO 205 colon 90.5% [100 µM] | DU-145 prostate 80.5% [100 µM] | K-562 leukemia 50.7% [100 µM] | MALME-3M melanoma 67.6% [100 µM] | MDA-MB-231 breast 37.5% [100 µM] | RXF 393 renal 43.6% [100 µM] | SF-268 CNS 42.7% [100 µM] | SF-295 CNS 25.1% [100 µM] | UACC-257 melanoma 84.5% [100 µM] | M14 melanoma 79.3% [100 µM]
